Most compounds without a hit are left out; they make up all but 1.3% or so of the library.
VHR inh abs: inhibitors of human VHR1 phosphatase (DUSP3) | recombinant VHR phosphatase, pNPP absorbance | inhibition, % at 13.3 µM | P51452 | 290,000 tested, 0.52% active | AID 1654; in the data active means inhibition above about 50%
Target sequence (P51452 whole entry, looked up): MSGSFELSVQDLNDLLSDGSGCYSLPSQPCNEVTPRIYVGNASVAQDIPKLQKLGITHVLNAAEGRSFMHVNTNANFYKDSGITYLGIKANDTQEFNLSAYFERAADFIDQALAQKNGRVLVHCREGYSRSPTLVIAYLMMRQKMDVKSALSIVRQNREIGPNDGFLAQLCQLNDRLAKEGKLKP
Mtb hypoxia rep: reduces hypoxia-regulated biosensor signal in M. tuberculosis | M. tuberculosis hypoxia-regulated fluorescent reporter, fluorescence | fluorescence inhibition, % (no concentration beside the values) | 300,000 tested, 0.1% active; in the data active means fluorescence inhibition mostly above about 23%, no sharp cut-off; inactive means mostly below about 17%
CCHF vOTU inh-1: blocks the CCHF virus ovarian tumor domain protease | CCHFV vOTU protease, Pep-AMC fluorescence | inhibition, % at 11.5 µM | 370,000 tested, 0.55% active; further: 0% = vehicle wells with enzyme and 100% = no enzyme wells
SARS 3CLpro inh: SARS-CoV 3CLpro protease inhibition | AID 1706 | recombinant SARS-CoV 3CLpro, quenched FRET peptide cleavage | inhibition, % at 6 µM | 290,000 tested, 0.14% active; in the data active means inhibition above about 12%
PriA SSB inh: K. pneumoniae PriA-SSBct interaction inhibition | AlphaScreen SSBct-PriA binding, biotinylated peptide | inhibition, % at 33 µM | 430,000 tested, 0.6% active | AID 1272365; in the data active means inhibition mostly above about 37%, no sharp cut-off; inactive means mostly below about 20%;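 further: plate controls were negative control peptide for no effect and reference peptide for full effect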
CCHF vOTU inh-2: confirmation of CCHF virus vOTU protease inhibitors; shares compounds with CCHF vOTU inh-1; Recombinant CCHFV vOTU, Pep-AMC fluorescence; inhibition, % at 11.5 µM; 1,900 tested, 17% active
* hit, by the source's call; . = no result shown. Unless noted, no stated cut-off is given here; in the data, active means inhibition above about 30%; inactive means the rest.

SMILES	VHR inh abs	Mtb hypoxia rep	CCHF vOTU inh-1	SARS 3CLpro inh	PriA SSB inh	CCHF vOTU inh-2
Cc1ccc(-c2nnc(SCCC(=O)N3CCOCC3)o2)cc1	8	19	7	0	3	.
O=C(Nc1ccc(N2CCOCC2)c2nonc12)C1CCCC1	5	.	9	-2	-5	.
Cc1ccc2c(c1)c(=O)c1c3n2CCN(CC#N)C3CC1 (stereo not given)	30	12	-6	-1	-2	.
S=C(Nc1ccc2nc(-c3ccccn3)c(-c3ccccn3)nc2c1)N1CCOCC1	16	0	36*	-8	12	-58
O=C(COC(=O)COc1ccccc1Cl)Nc1ccccc1OC(F)F	19	.	33*	0	-13	-3
O=C1Cc2ccccc2C(=O)N1OCc1ccc(Cl)cc1Cl	-17	.	36*	-3	-17	-3
N#CC(C#N)=Cc1ccc(N2CCOCC2)cc1	15	10	30*	2	-2	-8
COc1ccc(Cl)c2sc(NC(=O)c3ccc(-c4ccccc4)cc3)nc12	.	.	.	.	11	.
CCOc1ccccc1NC(=O)C(=O)NCC[C@H](O)c1ccsc1	.	.	.	.	-9	.
COC(=O)c1sccc1S(=O)(=O)NCc1cncc(-c2ccsc2)c1	.	.	.	.	-9	.
O=C(c1cc2c(s1)CCCC2)N1CCN(Cc2ccc3c(c2)OCO3)CC1	8	.	11	0	14	.
Cc1cc(=O)n(-c2ccc(C(=O)O)cc2)[nH]1	10	6	54*	3	0	-20
CCCc1sc(N)nc1-c1ccc(C)cc1	-2	7	33*	3	14	-15
CC1=NN(c2ccccc2)C(=O)C1C=Nc1ccc(N(C)C)cc1 (stereo not given)	41	2	30*	-1	-6	2
O=C(CCc1ccccc1)Nc1ccncc1	-8	6	50*	-1	-1	-16
O=[N+]([O-])c1cc(Br)c2c(c1)CCN2	.	.	30*	.	.	1
CC(C)c1ccc(NC(=O)CSc2cccc3cccnc23)cc1	.	.	.	.	41	.
COc1ccc(Cc2nc(-c3cccs3)no2)cc1OC	17	5	31*	-5	-26	-11
CCCCN(C=O)c1c(CC)nc2c(OCC(=O)C(C)(C)C)cccn12	.	.	32*	.	.	-19
O=C(Oc1ccc2c(c1)OCO2)c1cc2c(s1)CCC2	1	4	46*	-3	-26	-9
O=C1NNC(c2ccccc2)=N/C1=C\c1ccccc1Cl	30	-4	54*	2	9	43*
CCCN1CCCc2cc(CCNC(=O)C(=O)NC3CC3)ccc21	.	.	.	.	37	.
CC(C)(C)c1ccc(C(=O)OC(c2ccccc2)c2nccc3ccccc23)cc1 (stereo not given)	.	.	.	.	-14	.
O=C(N=C1SC2CS(=O)(=O)CC2N1c1ccc(Br)cc1Cl)C1CC1 (stereo not given)	13	3	34*	-4	2	-4
CCOc1ccc(Nc2ccc(N)c(S(=O)(=O)O)c2)cc1	.	21	30*	.	27	8
SMILES	VHR inh abs	Mtb hypoxia rep	CCHF vOTU inh-1	SARS 3CLpro inh	PriA SSB inh	CCHF vOTU inh-2
CCCCOCC1CN(CCCC)S(=O)(=O)c2c(F)cccc2O1 (stereo not given)	.	.	15	.	.	.
COCCCN1C(=O)C(=O)C(=C(O)c2ccc(S(=O)(=O)N3CCOCC3)cc2)C1c1cccc(Cl)c1 (stereo not given)	.	.	.	.	1	.
CCCCOCCCn1c(NS(=O)(=O)c2ccc([N+](=O)[O-])cc2)c(S(=O)(=O)c2ccc(C)cc2)c2nc3ccccc3nc21	.	.	.	.	49	.
CCc1nc2c(OCC(=O)C(C)(C)C)cccn2c1N(C=O)CC(=O)N(C)C	.	.	-3	.	.	.
CCc1ccc(S(=O)(=O)N2CCN(c3ccc4nnc(C)n4n3)CC2)s1	.	.	.	.	-9	.
CCC(=O)c1ccc(OCC(O)Cn2cccn2)cc1 (stereo not given)	.	.	.	.	-26	.
O=C(CN1CCN(Cc2ccc3c(c2)OCO3)CC1)Nc1ccc(F)cc1	5	11	-5	0	-1	.
O=C(O)c1ccc(Cl)c(S(=O)(=O)NCc2ccco2)c1	-12	2	0	-1	-13	.
CCOc1ccc2c(c1)C(C)=CC(C)(C)N2C(=O)Nc1ccccc1F	-7	-1	71*	0	10	-100
COc1ccccc1Cc1noc(C2CN(C(=O)c3c(F)cccc3Cl)C2)n1	.	.	.	.	0	.
O=[N+]([O-])c1ccc2c(c1)NCCC2	.	.	.	.	6	.
COc1cc(-c2ccc(Nc3ccccc3C(=O)O)c(OC)c2)ccc1Nc1ccccc1C(=O)O	18	0	51*	4	34	39*
CC1(Cc2ccc(F)cc2)C(=O)Nc2ccc(S(=O)(=O)NC3CCCCC3)cc21 (stereo not given)	.	.	44*	.	.	-6
Cc1nc(-[n+]2nc(-c3ccncc3)nn2-c2ccccc2)sc1C	.	.	44*	.	.	-4
O=C(NCc1ccco1)c1sc2cc(Cl)ccc2c1Cl	-1	-1	5	4	-27	.
CCOC(=O)c1ccc(NC(=O)c2ccc(S(C)(=O)=O)cc2)cc1	.	.	.	.	-2	.
Cn1cc(-c2cccs2)nc1CCNC(=O)Cn1c(=O)oc2ccccc21	.	.	.	.	-2	.
O=C(c1cccc(Cl)c1)N1CCN(c2cc(-n3cncn3)ncn2)CC1	.	.	.	.	-1	.
CCn1c(C)c(/C=N/Nc2nc3ccccc3s2)c2ccccc21	31	.	8	4	.	.
C[n+]1cccc2cccc([O-])c21	18	5	58*	8	1	96*
Cc1ccc(Cl)c2sc(N)nc12	.	.	.	.	-17	.
COc1ccccc1CCn1cnc(-c2ccccc2)c1CC(C)C	.	.	45*	.	.	18
COc1ccc(NC(=O)COc2cc(C)cc(C)c2)cc1S(=O)(=O)N1CCCCC1	.	2	30*	.	0	-16
COc1ccc(Nc2ncnc3c2oc2ccccc23)cc1	-24	.	33*	-6	-6	-4
OC(c1ccc(Cl)c(F)c1)c1ncc(-c2cccc(C(F)(F)F)c2)[nH]1 (stereo not given)	.	.	36*	.	.	-6
SMILES	VHR inh abs	Mtb hypoxia rep	CCHF vOTU inh-1	SARS 3CLpro inh	PriA SSB inh	CCHF vOTU inh-2
Cc1cc2cc(CN(Cc3ccco3)C(=S)NCC3CCCO3)c(=O)[nH]c2cc1C (stereo not given)	-2	-5	31*	1	10	-14
Nc1ccc(Br)c2cccnc12	18	-13	101*	0	33	1
COc1ccc(OC(C)C(=O)NCCOc2ccc3nnc(-c4ccccc4)n3n2)cc1 (stereo not given)	.	.	.	.	-5	.
O=C(Cn1nnc(-c2ccccc2Cl)n1)Nc1cccc(S(=O)(=O)N2CCCC2)c1	.	5	9	.	-2	.
O=C(COC(=O)c1ccc([N+](=O)[O-])s1)NC(=O)NCc1ccccc1	22	10	53*	6	19	48*
O=C1C(Cl)=C(NCc2ccco2)C(=O)c2ccccc21	.	11	107*	.	12	81*
